{
  "source": "PubChem BioAssay AID488969",
  "about": "(Vanderbilt High Throughput Screening Facility, 2010)",
  "note": "The full ranking holds about 110,000 compounds; the median of “z-score” is about -0.1, and the highest 2% start at about 2. The sample as a whole holds a higher share of the highest values than the screen did. Calls of active or inactive are those of the source.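 Rule for the calls: active = z-score in the third read window above 3 or below -3; inactive = the rest.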",
  "data": [
    {"molecular_target": "Metabotropic glutamate receptor 8 (Rattus norvegicus) (UniProt P70579)", "sequence (P70579 whole entry, looked up)": "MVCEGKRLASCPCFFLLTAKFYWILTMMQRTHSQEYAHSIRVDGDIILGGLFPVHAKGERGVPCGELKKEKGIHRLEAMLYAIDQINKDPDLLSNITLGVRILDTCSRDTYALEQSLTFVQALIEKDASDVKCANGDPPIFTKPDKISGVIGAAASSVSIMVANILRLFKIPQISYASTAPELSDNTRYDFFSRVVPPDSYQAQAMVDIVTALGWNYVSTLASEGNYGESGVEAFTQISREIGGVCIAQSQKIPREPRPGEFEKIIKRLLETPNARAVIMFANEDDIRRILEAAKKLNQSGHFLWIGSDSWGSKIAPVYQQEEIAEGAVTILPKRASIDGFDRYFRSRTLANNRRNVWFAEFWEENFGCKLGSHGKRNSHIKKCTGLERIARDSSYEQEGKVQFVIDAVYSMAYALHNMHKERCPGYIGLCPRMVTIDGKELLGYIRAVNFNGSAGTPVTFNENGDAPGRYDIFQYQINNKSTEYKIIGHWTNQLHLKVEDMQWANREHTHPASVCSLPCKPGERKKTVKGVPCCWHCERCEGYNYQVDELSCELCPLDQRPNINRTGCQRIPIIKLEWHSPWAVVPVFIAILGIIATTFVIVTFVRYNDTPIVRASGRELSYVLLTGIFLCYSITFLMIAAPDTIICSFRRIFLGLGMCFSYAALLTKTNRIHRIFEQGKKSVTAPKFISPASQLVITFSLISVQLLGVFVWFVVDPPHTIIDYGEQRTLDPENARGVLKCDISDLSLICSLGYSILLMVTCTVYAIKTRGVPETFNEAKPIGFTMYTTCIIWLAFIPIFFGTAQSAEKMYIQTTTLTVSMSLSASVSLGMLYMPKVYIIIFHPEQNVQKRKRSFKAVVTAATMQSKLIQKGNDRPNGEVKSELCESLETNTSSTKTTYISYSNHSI", "test": "rat mGluR8 modulators via GIRK flux, primary screen, cell-based, thallium flux, HTS (AID 488969)", "settings": "HEK293 rat mGluR8, GIRK (G protein-gated inwardly rectifying potassium channel) thallium flux, FluoZin2; at 10 µM; stronger effect = higher value; submaximal glutamate (EC20) added with thallium", "values": [
      {"smiles": "O=C(NC(=S)Nc1ccccc1N1CCCCC1)c1ccc(-c2cccc([N+](=O)[O-])c2)o1", "z-score": 0.681},
      {"smiles": "Cc1cc2nc3c(c(=O)n2[nH]1)CCCC3", "z-score": -0.219},
      {"smiles": "FC(F)Sc1ccc(-n2cc(-c3ccccc3)[n+]3c2CCC3)cc1", "z-score": -0.0431},
      {"smiles": "CC1(C)CC2CC(C)(CN2C(=S)NC(=O)c2ccccc2Cl)C1", "note": "(configuration not stated)", "z-score": "8.8 (active)"},
      {"smiles": "COc1cccc(OC)c1NC(=O)CN1CCC(NC(=O)c2cccc(F)c2)CC1", "z-score": -0.0108},
      {"smiles": "C=CCNC(=O)c1onc(CSc2ccccc2F)c1C(=O)O", "z-score": -0.015},
      {"smiles": "CN(Cc1ccccc1)C(=S)NC(=O)C1CCCCC1", "z-score": 1.47},
      {"smiles": "COC(=O)c1ccc(C(=O)OC)c(NC(=O)COC(=O)C23CC4CC(CC(O)(C4)C2)C3)c1", "z-score": -1.04},
      {"smiles": "CC12CCC(C(=O)N(CSC(=S)N/N=C\\c3ccccc3Cl)C1=O)C2(C)C", "note": "(configuration not stated)", "z-score": "16.2 (active)"},
      {"smiles": "Fc1ccc2nc(Nc3nc4c(F)cccc4s3)sc2c1", "z-score": "4.98 (active)"},
      {"smiles": "CCC(C)N=C1SCC(C)(/C=N/O)S1", "note": "(configuration not stated)", "z-score": -0.0708},
      {"smiles": "O=c1c2ccccc2[nH]c(=S)n1CCCN1CCN(C2CCCCC2)CC1", "z-score": "10.2 (active)"},
      {"smiles": "Cc1cc(C)nc(SCC(=O)Nc2nc(-c3ccccc3)c(-c3ccccc3)o2)n1", "z-score": -0.522},
      {"smiles": "CCOC(=O)c1ccc(NS(=O)(=O)c2ccc(SC)cc2)cc1", "z-score": -0.12},
      {"smiles": "Cc1ccc(C2NC(c3ccc(C)cc3)C(C)C(=NO)C2C)cc1", "note": "(configuration not stated)", "z-score": -0.376},
      {"smiles": "COCC(=O)Nc1nc2ccc(C)cc2s1", "z-score": 0.0888},
      {"smiles": "C/C(=N/NC(=O)c1sc(NS(=O)(=O)c2ccccc2)nc1C)c1ccccc1", "z-score": 0.345},
      {"smiles": "O=C(c1ccc(F)cc1)C1CCN(C(=S)Nc2ccccc2)CC1", "z-score": -0.612},
      {"smiles": "COc1ccc(C)cc1NC(=O)c1ccccc1NS(=O)(=O)c1cccc2cccnc12", "z-score": 2.02},
      {"smiles": "O=C(Nc1nnc(-c2ccc3c(c2)CCCC3)o1)c1ccc(Cl)cc1Cl", "z-score": "15.6 (active)"},
      {"smiles": "Cc1cc(-c2nn(-c3ccccc3)cc2/C=C2\\SC(N)=NC2=O)ccc1OC(C)C", "z-score": -0.0568},
      {"smiles": "FC(F)Sc1ccc(NC(=S)NC2CCC(NC(=S)Nc3ccc(SC(F)F)cc3)CC2)cc1", "note": "(configuration not stated)", "z-score": -0.2},
      {"smiles": "Cc1ccc(Cn2c(SCC(=O)N/N=C/c3ccc(C)o3)nc3ccccc32)cc1", "z-score": -0.169},
      {"smiles": "CCN(CC)C(=O)C(=O)N/N=C/c1cccs1", "z-score": -0.0972},
      {"smiles": "COc1ccc2oc(C(=O)C3CC3)c(N)c2c1", "z-score": 1.19},
      {"smiles": "Cc1nnc(N/N=C/c2cc([N+](=O)[O-])c(N3CCC(C)CC3)cc2N2CCC(C)CC2)n1N", "z-score": 2.68},
      {"smiles": "CC1Cc2ccccc2N1C(=O)CSc1nnc(CNc2ccccc2)o1", "note": "(configuration not stated)", "z-score": -0.151},
      {"smiles": "Cc1ccc(S(=O)(=O)N2CCCCC2)cc1NC(=O)COC(=O)Cc1ccc(Cl)cc1", "z-score": -0.0868},
      {"smiles": "CC(C)(C)C(=O)NC(=S)N1CCCC1", "z-score": -0.128},
      {"smiles": "CCCCn1c(=O)[nH]c(=O)c2c1ncn2Cc1ccco1", "z-score": -0.249},
      {"smiles": "C=CCn1c(Cc2csc(N)n2)nnc1SCC(=O)Nc1ccc(C(=O)OCC)cc1", "z-score": -2.2},
      {"smiles": "Cc1cccc(-n2c(O)c(C=NCc3ccccn3)c3ccccc3c2=O)c1", "z-score": -0.159},
      {"smiles": "CCOC(=O)C1=C(C)NC(=O)NC1c1ccc(C)o1", "note": "(configuration not stated)", "z-score": 0.0551},
      {"smiles": "COCCN(CCOC)C(=O)CC(=O)N(CCOC)CCOC", "z-score": 0.0459},
      {"smiles": "Cc1ccc(S(=O)(=O)Nc2ccc3nc(C)sc3c2)cc1", "z-score": -0.613},
      {"smiles": "CCCc1cc(=O)n2[nH]c(C)cc2n1", "z-score": -0.851},
      {"smiles": "Cc1nc(N2CCN(C)CC2)c2sc(=S)n(C)c2n1", "z-score": 0.624},
      {"smiles": "Cc1ccc(NC2=C(Cl)C(=O)OC2NC(=O)c2ccccc2)cc1", "note": "(configuration not stated)", "z-score": -0.201},
      {"smiles": "CCn1nnc(-c2ccccc2NC(=O)c2cc(OC)c(OC)c(OC)c2)n1", "z-score": -1.03},
      {"smiles": "O=C(CSc1ncnc2c1cnn2CCc1ccccc1)Nc1cccc(C(F)(F)F)c1", "z-score": -0.203},
      {"smiles": "CC1(C)CC(c2nc(-c3ccc(Br)cc3)cs2)CCS1", "note": "(configuration not stated)", "z-score": 2.26},
      {"smiles": "CCCNC(=O)c1cccc(COCC(F)(F)C(F)F)c1", "z-score": -0.0567},
      {"smiles": "O=C(NNC(=O)C1COc2ccccc2O1)c1ccccc1", "note": "(configuration not stated)", "z-score": 0.0265},
      {"smiles": "CCOc1[nH]n(-c2ccc(Cl)cc2)c(=O)c1C=Nc1ccc(C)cc1", "z-score": -0.176},
      {"smiles": "CCC(=O)Nc1nc(-c2ccc3c(c2)OCCO3)cs1", "z-score": -0.0358},
      {"smiles": "CCOC(=O)CSc1cc(CSc2ccccc2)nc(-c2ccccc2)n1", "z-score": "4.85 (active)"},
      {"smiles": "O=C(O)C1CCCN1C(=O)c1cccs1", "note": "(configuration not stated)", "z-score": 0.319},
      {"smiles": "CCc1ccc2c(c1)C1(C(=O)N2)N2CCCC2C(C(=O)c2ccc3ccccc3c2)C12C(=O)Nc1ccccc12", "note": "(configuration not stated)", "z-score": -0.276},
      {"smiles": "CCOC(=O)CSc1n[nH]c(NC(=O)c2ccccc2)n1", "z-score": 0.788},
      {"smiles": "c1ccc2cc(CN3CCOCC3)ccc2c1", "z-score": 0.71},
      {"smiles": "CCC(C)n1c(SCC(=O)NC(=O)Nc2ccc3c(c2)OCCO3)nc2ccccc2c1=O", "note": "(configuration not stated)", "z-score": "4.47 (active)"},
      {"smiles": "Fc1ccccc1N1CCN(CC2CC3C=CC2C3)CC1", "note": "(configuration not stated)", "z-score": -0.343}
    ]}
  ]
}
